Assay: fission yeast growth modulation, primary screen, strain 972, OD600, 24 h, no modulator (AID 1090);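 note: basal condition with compound alone and no growth modifier present; test concentration not given here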
Conditions: S. pombe 972 growth, higher = more signal, called active from +8 up or from −8 down

z-score, inactive:
O=C1C2C=CC(C(O)c3ccc([N+](=O)[O-])cc3)N(Nc3ccccc3)C2C(=O)N1c1ccccc1 (configuration not stated) 0.485
CC(=O)NCCCC[C@@H]1NC(=O)[C@H]2C[C@@H](C(=O)NCCCCCC[N+](C)(C)C)[C@@H](c3ccc(O)cc3)N2C1=O 0.555
CCCC[C@H]1OB(O)C[C@H]2C1=C(COC)C[C@H]1C(=O)C=CC(=O)[C@H]12 -1.56
C[C@@H](OCc1ccccc1)C1NC(=O)[C@@]23C(=O)N[C@@H](Cc4ccccc4)C2[C@H](C)[C@@]2(C)O[C@H]2C3/C=C/C/C=C\CNC(=O)[C@H](Cc2ccccc2)NC1=O (some centres not stated) -0.985
C=CCC(OC(C)=O)[C@@H]1[C@@H](N(Cc2ccc(-c3cccc(C(F)(F)F)c3)o2)C(=O)c2cccc3ccccc23)c2cc(OCCCO)ccc2N1C(=O)c1ccc2ccccc2c1 (some centres not stated) 0.609
COCCn1c(C(=O)N2CCCC2)cc2c1C[C@H]1CN(C(=O)c3ccccc3)[C@@](Cc3ccccc3)(C(=O)OC)[C@@H]21 0.105
C=CC[C@@]12N=C(c3ccc(OCCCO)cc3)O[C@@H]1c1ccccc1N(Cc1ccccc1)C2=O -1.53
C[C@]1(C(=O)NCC(F)(F)F)c2ccccc2C(=O)N(Cc2ccc(OC(F)(F)F)cc2)[C@H]1c1ccc(CO)cc1 -0.47
O=C1N(CCS(=O)(=O)c2ccccc2)c2ccccc2[C@@H]2OC(c3ccc(OCCCO)cc3)=N[C@]12CCS(=O)(=O)c1ccccc1 1.78
CN(C)CCCC[C@@H]1NC(=O)[C@@H]2C[C@H](C(=O)NCCCCCCNC(=O)CS)[C@H](c3cccc(OCCO)c3)N2C1=O -0.0576
[N-]=[N+]=Nc1ccccc1[C@@H]1OC(c2ccc(OCCCO)cc2)=N[C@]1(Cc1ccccc1)C(N)=O -1.21
C=CC[C@]1(C(=O)N(C)C)COC(c2ccc(OCCCO)cc2)=N1 -2.04
O=C1O[C@@H](c2ccccc2)[C@@H](c2ccccc2)N2[C@@H](c3ccc(O)cc3)[C@]3(C(=O)Nc4ccc(C#CC5=CCCCC5)cc43)[C@@H](C(=O)N3CCCCCCC3)[C@H]12 -0.604
CCCCC(=C=CC[C@@H](O)c1cccc(OCCO)c1)C[C@@H](O)COCc1ccccc1 -1.95
[N-]=[N+]=NCc1ccccc1C[C@]1(C(=O)O)COC(c2ccc(OCCCO)cc2)=N1 0.612
COC(=O)[C@]1(CO)N=C(c2ccc(OCCCO)cc2)O[C@@H]1c1ccccc1CN=[N+]=[N-] 0.44
COc1ccc(NN2C(C(O)c3cc(C(F)(F)F)cc(C(F)(F)F)c3)C=CC3C(=O)N(C4CCCCC4)C(=O)C32)cc1 (configuration not stated) 0.495
CN(C)CCCC[C@@H]1NC(=O)[C@H]2C[C@@H](C(=O)NCc3ccc(F)cc3)[C@@H](c3ccc(O)cc3)N2C1=O -1.1
CCCC=C(CCC)[C@@H](NC(=O)c1ccccc1)c1ccc(C(=O)OC)cc1 -1.5
C=CCC(OC(C)=O)[C@@H]1[C@@H](N(Cc2cccc3ccccc23)C(=O)c2cccc3ccccc23)c2cc(OCCCO)ccc2N1C(=O)Cc1ccc2ccccc2c1 (some centres not stated) 0.0827
C=C(COC)/C(=C/C[C@@H](OC(C)=O)c1ccccc1OCCO)c1cc(C(=O)OC)ccc1OC -0.145
CO[C@H]1O[C@H](CO)[C@@H](OC(=O)Nc2ccc(C(F)(F)F)cc2)[C@H](OC(=O)Nc2ccccc2-c2ccccc2)[C@@H]1OC(=O)Nc1ccccc1-c1ccccc1 1.25
CCOC(=O)C[C@H]1[C@H](OC(=O)c2ccc(-c3ccccc3)cc2)[C@@H](NC(=O)CC(C)C)c2cc(OCCCO)ccc2N1C(=O)Cc1ccc(OC)cc1 -0.218
CCOC(=O)C[C@H]1[C@H](OC(=O)c2cc3ccccc3oc2=O)[C@@H](NC(=O)C2CCCCC2)c2cc(OCCCO)ccc2N1C(=O)Cc1ccc(OC)cc1 0.222
N#Cc1ccc(C(O)C2C=CC3C(=O)NC(=O)C3N2Nc2ccccn2)cc1 (configuration not stated) 0.811
O=C1C2C=CC(C(O)c3cccs3)N(Nc3ccccc3)C2C(=O)N1c1ccccc1 (configuration not stated) -0.175
COC(=O)[C@@]1(Cc2ccc(OC)cc2)[C@H]2c3cc(C(=O)N4CCCC4)n(CCc4ccc(OC)c(Br)c4)c3C[C@H]2CN1C(=O)c1ccccc1 0.111

Reference: PubChem BioAssay
